This is part of a sample that, as a whole, favours compounds with a hit. Of some 83,000 tested, about 20% had one in any assay.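 Each cell line was grown in a 96-well plate and treated with one concentration of compound for 48 hours. Values below 10 were considered active.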 Calls of active or inactive are those of the source.
What was measured:
Experiment in all cases: NCI-60 one-dose screen, 48 h (100 = growth as untreated, 0 = no growth, -100 = all killed)
Settings in all cases: 10 µM unless noted
NCI-H23 lung = test system: NCI-H23 lung
NCI-H226 lung = test system: NCI-H226 lung
NCI-H322M lung = test system: NCI-H322M lung
HOP-62 NSCLC = test system: HOP-62 NSCLC
NCI-H460 lung = test system: NCI-H460 lung
HOP-92 NSCLC = test system: HOP-92 NSCLC
NCI-H522 lung = test system: NCI-H522 lung
A549/ATCC NSCLC = test system: A549/ATCC NSCLC
786-0 renal = test system: 786-0 renal
COLO 205 colon = test system: COLO 205 colon
DU-145 prostate = test system: DU-145 prostate
K-562 leukemia = test system: K-562 leukemia
MALME-3M melanoma = test system: MALME-3M melanoma
MDA-MB-231 breast = test system: MDA-MB-231 breast
RXF 393 renal = test system: RXF 393 renal
SF-268 CNS = test system: SF-268 CNS
SF-295 CNS = test system: SF-295 CNS
SF-539 CNS = test system: SF-539 CNS
UACC-257 melanoma = test system: UACC-257 melanoma
M14 melanoma = test system: M14 melanoma

Measured: growth

O=C(N=Nc1c(O)[nH]c2ccccc12)Nc1ccc(Cl)cc1
inactive: NCI-H23 lung 93% | NCI-H226 lung 95.5% | NCI-H322M lung 75.3% | HOP-62 NSCLC 98.6% | NCI-H460 lung 91.3% | HOP-92 NSCLC 80% | NCI-H522 lung 89.8% | A549/ATCC NSCLC 92.5% | 786-0 renal 97.8% | COLO 205 colon 99.5% | DU-145 prostate 108% | K-562 leukemia 81.5% | MALME-3M melanoma 96.3% | MDA-MB-231 breast 102% | RXF 393 renal 96.3% | SF-268 CNS 101% | SF-295 CNS 101% | SF-539 CNS 83.8% | UACC-257 melanoma 95.8% | M14 melanoma 95.3%

Cc1ccc(-c2cc(C(=O)N3N=C(c4ccc(N)cc4)CC3c3ccc(Cl)cc3)c3ccccc3n2)cc1 (stereo not given)
active: NCI-H522 lung -2.26% | COLO 205 colon 2.01% | K-562 leukemia 7.72% | RXF 393 renal -0.262% | SF-539 CNS -2.29% | M14 melanoma -24%
inactive: NCI-H23 lung 49.4% | NCI-H226 lung 72.1% | NCI-H322M lung 48.3% | HOP-62 NSCLC 33.9% | NCI-H460 lung 12.9% | HOP-92 NSCLC 41.2% | A549/ATCC NSCLC 21.4% | 786-0 renal 24.3% | DU-145 prostate 18.6% | MALME-3M melanoma 67% | MDA-MB-231 breast 44.5% | SF-268 CNS 38.9% | SF-295 CNS 21.4% | UACC-257 melanoma 43.7%

Cc1cc(C)cc(Nc2ccc([N+](=O)[O-])c(NCCN3CCOCC3)n2)c1
inactive: NCI-H23 lung 30.3% | NCI-H226 lung 22.6% | NCI-H322M lung 44.1% | HOP-62 NSCLC 35.3% | HOP-92 NSCLC 67.7% | NCI-H522 lung 13.3% | A549/ATCC NSCLC 23.7% | MALME-3M melanoma 60.5% | MDA-MB-231 breast 31.2% | RXF 393 renal 58.4% | SF-268 CNS 25.1% | SF-295 CNS 15.7% | UACC-257 melanoma 76.1%
active: NCI-H460 lung 8.31% | 786-0 renal 8.13% | COLO 205 colon -45.9% | DU-145 prostate -1.87% | K-562 leukemia 7.21% | SF-539 CNS -11.3% | M14 melanoma 1.99%

Nc1ncnc2c1c(-c1ccc(Oc3ccccc3)cc1)nn2CC1SSCC1O (stereo not given)
inactive: NCI-H23 lung 49% | NCI-H226 lung 23.4% | NCI-H322M lung 34.8% | HOP-62 NSCLC 56.9% | NCI-H460 lung 28% | NCI-H522 lung 37.8% | A549/ATCC NSCLC 42.3% | 786-0 renal 63.8% | COLO 205 colon 35.2% | DU-145 prostate 49% | K-562 leukemia 11.2% | MDA-MB-231 breast 47% | RXF 393 renal 17.7% | SF-268 CNS 48.8% | SF-295 CNS 73% | SF-539 CNS 41.2% | UACC-257 melanoma 46.6%
active: HOP-92 NSCLC 6.06% | MALME-3M melanoma -34.8% | M14 melanoma -73.5%

O=C(Cn1nnc([N+](=O)[O-])n1)c1ccccc1
inactive: NCI-H23 lung 96.5% | NCI-H226 lung 112% | NCI-H322M lung 101% | HOP-62 NSCLC 94.8% | NCI-H460 lung 93.2% | HOP-92 NSCLC 63.6% | NCI-H522 lung 86.9% | A549/ATCC NSCLC 87% | 786-0 renal 102% | COLO 205 colon 100% | DU-145 prostate 99.4% | K-562 leukemia 83.3% | MALME-3M melanoma 92.7% | MDA-MB-231 breast 71.5% | RXF 393 renal 91.8% | SF-268 CNS 83.1% | SF-295 CNS 58% | SF-539 CNS 93.3% | UACC-257 melanoma 90.9% | M14 melanoma 71.5%

CC(=O)N/C(=C1/OC(C(O)C(O)C(O)CO)CN1C)[P+](c1ccccc1)(c1ccccc1)c1ccccc1 (stereo not given)
inactive: NCI-H23 lung 106% | NCI-H226 lung 97.6% | NCI-H322M lung 95.1% | HOP-62 NSCLC 91.4% | NCI-H460 lung 108% | HOP-92 NSCLC 101% | NCI-H522 lung 93.5% | A549/ATCC NSCLC 102% | 786-0 renal 102% | COLO 205 colon 107% | DU-145 prostate 105% | K-562 leukemia 97.6% | MALME-3M melanoma 90.5% | MDA-MB-231 breast 103% | RXF 393 renal 97% | SF-268 CNS 102% | SF-295 CNS 100% | SF-539 CNS 97.6% | UACC-257 melanoma 104% | M14 melanoma 99.7%

CCCCC(=O)Nc1ncc(Cc2ccccc2Cl)s1
inactive: NCI-H23 lung 69.4% | NCI-H226 lung 63.4% | NCI-H322M lung 86.8% | HOP-62 NSCLC 42.7% | NCI-H460 lung 51% | HOP-92 NSCLC 51.3% | NCI-H522 lung 19.9% | A549/ATCC NSCLC 40.9% | 786-0 renal 50% | COLO 205 colon 37% | DU-145 prostate 67.2% | K-562 leukemia 24.8% | MALME-3M melanoma 52.1% | MDA-MB-231 breast 53.3% | RXF 393 renal 31.3% | SF-268 CNS 69.6% | SF-295 CNS 45.7% | SF-539 CNS 39.2% | UACC-257 melanoma 55.3% | M14 melanoma 21.8%

Source: PubChem BioAssay (NCI)
